Here are results for seven molecules from PubChem BioAssay.

The structures appear in SMILES notation. Several values for one entry are separate records, joined by “and”; a condition that tells them apart may be missing. Equal entries are not always repeated. Inconclusive results are not listed. Activity calls are given as the source filed them.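 Rule for the calls, unless noted: active = compounds whose cell count with miR-34 switched on is under 0.7 times the count with it off; inactive = the rest.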

Assay [1] in a line: liver-stage malaria parasite growth inhibition, primary screen, cell-based, HepG2, luciferase luminescence, HepG2 viability (AID 624349; in the data active = parasite load remaining mostly below about 12%, no sharp cut-off; inactive = mostly above about 10%;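 note: 100% = mean of DMSO negative control wells on the same plate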). Particulars: P. berghei liver stage in HepG2, luciferase luminescence, concentration not given here; parasite load remaining: stronger effect = lower value; viability: measured here: HepG2 viability without parasites.
For assay [2], the target named is 6-phosphogluconate dehydrogenase, decarboxylating (Homo sapiens) (UniProt P52209). Put plainly: 6PGD enzyme inhibitors, primary screen, biochemical, human, recombinant enzyme, NADPH absorbance (AID 1159550;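 active = at least 20% inhibition of 6-phosphogluconate dehydrogenase activity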). Particulars: recombinant 6PGD, NADPH absorbance 341 nm; at 10 µM; stronger effect = higher value.
Sequence of 6-phosphogluconate dehydrogenase, decarboxylating (Homo sapiens) (P52209 whole entry, looked up): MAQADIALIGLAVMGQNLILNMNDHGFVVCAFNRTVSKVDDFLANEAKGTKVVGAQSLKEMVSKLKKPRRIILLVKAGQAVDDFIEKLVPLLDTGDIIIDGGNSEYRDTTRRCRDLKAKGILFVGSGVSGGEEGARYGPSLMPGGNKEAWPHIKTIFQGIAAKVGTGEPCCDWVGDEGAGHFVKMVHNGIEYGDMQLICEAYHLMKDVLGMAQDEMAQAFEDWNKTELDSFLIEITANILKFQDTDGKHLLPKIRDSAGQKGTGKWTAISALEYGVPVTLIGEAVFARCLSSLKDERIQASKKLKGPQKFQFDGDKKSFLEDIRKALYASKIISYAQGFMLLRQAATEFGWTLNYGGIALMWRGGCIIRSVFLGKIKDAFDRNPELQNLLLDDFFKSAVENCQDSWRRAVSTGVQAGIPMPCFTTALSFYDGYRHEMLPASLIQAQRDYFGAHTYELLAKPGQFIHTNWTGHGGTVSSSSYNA
Assay [3] in a line: sensitizers of A549 cells to miR-34 induction, primary screen, imaging, A549 dox-inducible miR-34, nuclei and caspase counts (AID 1347080). Particulars: A549 miR-34 inducible, Hoechst nuclei count, 48 h.
The nature of assay [4]: survival rescue of mitochondrial mutant cells in low glucose, primary screen, MELAS cybrids, Rieske KO mouse fibroblasts, CellTiter-Glo (AID 1508586;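 active = mean z-score across replicates of 1.96 or higher in either the MELAS or the Rieske mutant cell line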;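 note: z relative to plate mean and SD of compound and empty wells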). On the technique in general: In ATP-based viability assays light output follows the ATP content of the culture.
For assay [5], the target named is NAD(+) hydrolase SARM1 (Homo sapiens) (UniProt Q6SZW1). Put plainly: SARM1 TIR NADase inhibitors, cell lysate, NAD-Glo luminescence (AID 1508614;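 active = compound whose remaining NAD level is above about 45 nM, limit read from the data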;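 note: higher remaining NAD means stronger inhibition of SARM1 NADase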). Particulars: SAM-TIR HEK293T lysate NADase, at 1 µM, stronger effect = higher value.
Sequence of NAD(+) hydrolase SARM1 (Homo sapiens) (Q6SZW1 whole entry, looked up, the tested form may be a part): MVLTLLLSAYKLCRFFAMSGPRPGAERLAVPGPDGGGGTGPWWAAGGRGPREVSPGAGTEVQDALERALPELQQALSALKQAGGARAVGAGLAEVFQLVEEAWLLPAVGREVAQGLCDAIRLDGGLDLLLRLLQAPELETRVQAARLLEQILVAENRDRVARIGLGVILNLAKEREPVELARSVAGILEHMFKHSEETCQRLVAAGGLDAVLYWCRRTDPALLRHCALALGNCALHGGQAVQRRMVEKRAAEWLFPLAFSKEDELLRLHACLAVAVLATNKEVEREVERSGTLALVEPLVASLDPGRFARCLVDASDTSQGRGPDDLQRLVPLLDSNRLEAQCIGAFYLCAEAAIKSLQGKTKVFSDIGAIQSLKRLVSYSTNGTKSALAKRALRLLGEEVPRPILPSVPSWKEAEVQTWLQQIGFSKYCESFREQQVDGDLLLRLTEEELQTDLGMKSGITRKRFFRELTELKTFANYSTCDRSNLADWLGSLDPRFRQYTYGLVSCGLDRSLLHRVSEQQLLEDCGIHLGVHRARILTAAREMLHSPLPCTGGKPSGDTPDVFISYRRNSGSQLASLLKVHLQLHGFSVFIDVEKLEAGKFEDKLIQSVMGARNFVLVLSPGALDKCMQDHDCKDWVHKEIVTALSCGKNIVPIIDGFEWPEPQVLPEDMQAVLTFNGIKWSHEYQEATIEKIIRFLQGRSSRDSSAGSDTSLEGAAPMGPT
Assay [6] concerns the target Mitogen-activated protein kinase 7 (Homo sapiens) (UniProt Q13164). Put plainly: ERK5 transactivation activators in reporter cells, primary screen, cell-based, HTS (AID 1508626;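 active = luciferase signal above three times the same-plate solvent-only control wells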;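 note: luciferase driven by Gal4-ERK5 fusion binding five Gal4 sites before minimal TATA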). Particulars: HeLa Gal4-ERK5 transactivation, 18 h, at 5 µM, stronger effect = higher value.
A short description of assay [7]: growth inhibition of DIPG glioma cells, dose response, cell-based, JHH-DIPG-1, MIPE4.0, CellTiter-Glo, qHTS (AID 1347062; cut-off not given, nearly all actives have AC50 up to about 27 µM). Particulars: JHH-DIPG-1 viability, CellTiter-Glo ATP luminescence.
Assay [8] is described as follows: viability rescue of complex I mutant cybrids, primary screen, cell-based, galactose medium, ATP luminescence (AID 1645843;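 active = z-score of at least 1.8 in each of two replicates, scored against plate mean and spread of sample wells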;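 note: positive z means more ATP and so rescue of galactose-driven cybrid death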). Particulars: complex I mutant cybrid cells, 72 h, stronger effect = higher value.
[9] abbreviates: stronger effect = lower value, cell number ratio, induced over uninduced.
[10] abbreviates: measured here: relative caspase fold change +Dox/-Dox.
Where [11] appears, read: measured here: total cells with miR-34 induction, stronger effect = lower value.
Where [12] appears, read: measured here: total cells without miR-34 induction.
Setting [13] is: MELAS cybrid survival, CellTiter-Glo 48 h, stronger effect = higher value.
Where [14] appears, read: Rieske KO mouse fibroblast survival, CellTiter-Glo 72 h.

For orientation: viability means a read-out of living cells in per cent, often relative to untreated cells. A word on the inhibition: it is the drop in the measured response relative to a control, in per cent.

Sequence of Mitogen-activated protein kinase 7 (Homo sapiens) (Q13164 whole entry, looked up, the tested form may be a part): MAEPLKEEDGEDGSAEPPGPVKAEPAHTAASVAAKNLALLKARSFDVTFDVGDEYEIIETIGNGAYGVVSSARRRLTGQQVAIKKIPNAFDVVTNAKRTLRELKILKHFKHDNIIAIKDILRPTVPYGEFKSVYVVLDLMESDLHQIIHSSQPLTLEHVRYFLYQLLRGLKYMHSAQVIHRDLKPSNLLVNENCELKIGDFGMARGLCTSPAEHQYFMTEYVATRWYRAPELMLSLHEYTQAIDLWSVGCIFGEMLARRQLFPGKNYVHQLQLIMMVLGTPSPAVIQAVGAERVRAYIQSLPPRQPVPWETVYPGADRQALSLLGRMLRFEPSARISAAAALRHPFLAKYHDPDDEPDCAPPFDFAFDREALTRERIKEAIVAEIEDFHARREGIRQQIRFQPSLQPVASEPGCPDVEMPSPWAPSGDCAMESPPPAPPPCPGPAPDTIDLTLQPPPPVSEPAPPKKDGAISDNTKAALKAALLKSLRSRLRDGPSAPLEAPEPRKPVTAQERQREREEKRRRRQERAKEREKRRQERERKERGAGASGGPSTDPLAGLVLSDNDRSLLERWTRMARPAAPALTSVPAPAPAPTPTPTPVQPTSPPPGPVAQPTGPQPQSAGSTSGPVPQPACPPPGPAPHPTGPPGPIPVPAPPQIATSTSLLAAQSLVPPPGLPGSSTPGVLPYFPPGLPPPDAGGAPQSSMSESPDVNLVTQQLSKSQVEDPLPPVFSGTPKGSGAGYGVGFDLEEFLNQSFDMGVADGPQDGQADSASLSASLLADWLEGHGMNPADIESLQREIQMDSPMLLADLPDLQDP

`C[C@]12CC[C@H]3C(=CCc4cc(O)ccc43)[C@@H]1CCC2=O`: the parasite load remaining in assay [1] is 125% (inactive). Moreover, the viability in assay [1] amounted to 97.4%. Besides, the inhibition in assay [2] is 9.47% (inactive). In addition, the fold change is 0.908 (inactive) in assay [3] (setting [9]) and 1.13 in assay [3] (setting [10]). Also, the values for the cell count in assay [3] (setting [11]) and in assay [3] (setting [12]) were 7380 and 8130, respectively. The figures for the z-score in assay [4] (setting [13]) and in assay [4] (setting [14]) were 0.735 (inactive) and 0.488, respectively. Also, the remaining NAD in assay [5] is 10 nM (inactive). The luciferase signal in assay [6] was 84 AU (inactive).
Turning to `O[C@H]1[C@H]2c3cc4c(cc3CN3CCC(=C[C@@H]1O)[C@H]23)OCO4`, the inhibition in assay [2] is 9.07% (inactive). For the same molecule, the figures for the fold change in assay [3] (setting [9]) and in assay [3] (setting [10]) were 1.05 (inactive) and 1.33, respectively. Moreover, the cell count in assay [3] (setting [11]) came to 1670; in assay [3] (setting [12]), 1580.
As for `COc1ccc2ccc(=O)oc2c1CC=C(C)C`, the inhibition in assay [2] was 9.51% (inactive). In addition, the molecule was classed as inactive in assay [7]. Also, the values for the fold change in assay [3] (setting [9]) and in assay [3] (setting [10]) were 0.94 (inactive) and 0.78, respectively. The values for the cell count in assay [3] (setting [11]) and in assay [3] (setting [12]) were 8510 and 9050, respectively. The z-score in assay [4] (setting [13]) was -0.211 (inactive); in assay [4] (setting [14]), -1.1. In addition, the luciferase signal in assay [6] was 36 AU (inactive).
For `CCOc1nc2cccc(C(=O)OC(C)OC(=O)OC3CCCCC3)c2n1Cc1ccc(-c2ccccc2-c2nn[nH]n2)cc1` (centres undefined), the parasite load remaining in assay [1] was 137% (inactive) and 50.7% (inactive). Further, in assay [1], the viability was 83.9% and 101%. In addition, in assay [2], the inhibition is 2.36% (inactive). Besides, the fold change is 0.972 (inactive) and 0.852 (inactive) in assay [3] (setting [9]); 0.675 and 3.41 in assay [3] (setting [10]). Moreover, the cell count in assay [3] (setting [11]) is 8090 and 11000; in assay [3] (setting [12]), 8320 and 12900. Further, the z-score in assay [4] (setting [13]) is 0.432 (inactive); in assay [4] (setting [14]) it was -0.0296. Moreover, the remaining NAD in assay [5] was 10 nM (inactive). For the same molecule, in assay [6], the luciferase signal was 40 AU (inactive).
`CN[C@@H]1[C@@H](O[C@H]2O[C@H](CO)[C@@H](N)[C@H](O)[C@H]2O)O[C@H]2C[C@@H](N)[C@@H](O[C@H]3[C@H](O)[C@@H](O)[C@H](N)C[C@@H]3N)O[C@@H]2[C@@H]1O`: the parasite load remaining in assay [1] was 21.5% (inactive). Further, the viability in assay [1] is 69%. In assay [2], the inhibition is 3.92% (inactive). The fold change in assay [3] (setting [9]) is 0.906 (inactive); in assay [3] (setting [10]) it was 1.04. For the same molecule, the figures for the cell count in assay [3] (setting [11]) and in assay [3] (setting [12]) were 9860 and 10900, respectively. The figures for the z-score in assay [4] (setting [13]), in assay [4] (setting [14]) and in assay [8] were 0.598 (inactive), 0.317 and 0.86 (inactive), respectively. The remaining NAD in assay [5] is 10 nM (inactive). Further, the luciferase signal in assay [6] was 28 AU (inactive).
With `O=C1O[C@H]([C@@H](O)CO)C(O)=C1O`, in assay [1], the parasite load remaining is -6.73% (active). Further, the viability in assay [1] worked out at 110%. For the same molecule, the inhibition in assay [2] was -9.94% (inactive). Further, the fold change in assay [3] (setting [9]) is 0.839 (inactive); in assay [3] (setting [10]) it was 1.22. In addition, the cell count in assay [3] (setting [11]) was determined as 7560; in assay [3] (setting [12]), 9010. Further, the values for the z-score in assay [4] (setting [13]) and in assay [4] (setting [14]) were -0.883 (inactive) and -0.395, respectively. For the same molecule, in assay [5], the remaining NAD is 10 nM (inactive). For the same molecule, the luciferase signal in assay [6] was 60 AU (inactive).
Turning to `C[C@H](CCC(=O)O)[C@H]1CC[C@H]2[C@@H]3CC[C@@H]4C[C@H](O)CC[C@]4(C)[C@H]3CC[C@]12C`, the parasite load remaining in assay [1] was 106% (inactive). Further, the viability in assay [1] turned out to be 101%. The inhibition in assay [2] was 3.51% (inactive). The results for the fold change in assay [3] (setting [9]) and in assay [3] (setting [10]) were 0.876 (inactive) and 1.28, respectively. The cell count in assay [3] (setting [11]) was 8840; in assay [3] (setting [12]) it was 10100. For the same molecule, the z-score in assay [4] (setting [13]) is 0.139 (inactive); in assay [4] (setting [14]), -0.0326. The luciferase signal in assay [6] is 76 AU (inactive).
